In PubChem BioAssay AID1159580 (chemical genetic matrix, 2015):
Values joined by “and” are separate entries in the source; they are usually repeats but may differ in a detail not shown here. Identical values can stand only once. The whole screen tested about 5,500 compounds, of which about 2,000 (36%) were called active. Roughly 18% stayed inconclusive and do not appear here. Cut-off read from the data, not from the text of the source: active = normalized growth mostly below about 0.91 (no sharp cut-off); inconclusive = no clear call, values can overlap the other calls; inactive = mostly above about 0.92. Some of the results follow.

Assay: chemical genetic growth profiling, strain panel (AID 1159580);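 note: tested at 20 µM; growth read once vehicle control cultures reached saturation at 30 °C; 1 = growth at the plate median or of vehicle wells; lower values mean less growth of the strain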
Details: growth OD

Measured: normalized growth

CN(C)CCC(c1ccccc1)c1ccccn1 (centres undefined)
inactive: S. cerevisiae deletion strains, locus YJR066W, strain TOR1, hits give low values 0.93 | S. cerevisiae deletion strains, locus YJR075W, strain HOC1, hits give low values 1.01 and 0.951 | S. cerevisiae deletion strains, locus YKL009W, strain mrt4, hits give low values 1.03 | S. cerevisiae deletion strains, locus YKL068W, hits give low values 1 | S. cerevisiae deletion strains, locus YKL085W, strain MDH1 (second series), hits give low values 1.01 | S. cerevisiae deletion strains, locus YKL085W, strain MDH1, hits give low values 1.01 | S. cerevisiae deletion strains, locus YKL160W, strain elf1, hits give low values 1.01 | S. cerevisiae deletion strains, locus YKL190W, strain CNB1, hits give low values 1.01 | S. cerevisiae deletion strains, locus YKR001C, strain vps1, hits give low values 1 | S. cerevisiae deletion strains, locus YKR026C, strain gcn3, hits give low values 1.03 | S. cerevisiae deletion strains, locus YKR091W, strain srl3, hits give low values 1 | S. cerevisiae deletion strains, locus YLL001W, strain dnm1, hits give low values 1.02 | S. cerevisiae deletion strains, locus YLL026W, hits give low values 1.02 | S. cerevisiae deletion strains, locus YLL041C, strain sdh2, hits give low values 1.02 | S. cerevisiae deletion strains, locus YLR027C, strain aat2, hits give low values 1.01 | S. cerevisiae deletion strains, locus YLR039C, strain RIC1, hits give low values 1.05 | S. cerevisiae deletion strains, locus YLR058C, strain SHM2, hits give low values 1 | S. cerevisiae deletion strains, locus YLR102C, strain apc9, hits give low values 1 | S. cerevisiae deletion strains, locus YLR113W, strain HOG1, hits give low values 0.981 | S. cerevisiae deletion strains, locus YLR221C, strain rsa3, hits give low values 1.01 | S. cerevisiae deletion strains, locus YLR258W, strain gsy2, hits give low values 1.01 | S. cerevisiae deletion strains, locus YLR262C, strain YPT6 (second series), hits give low values 1.03 | S. cerevisiae deletion strains, locus YLR262C, strain YPT6, hits give low values 1.01 | S. cerevisiae deletion strains, locus YLR268W, strain sec22, hits give low values 1.04 | S. cerevisiae deletion strains, locus YLR320W, strain mms22, hits give low values 1.01 | S. cerevisiae deletion strains, locus YLR330W, strain CHS5, hits give low values 1.01 | S. cerevisiae deletion strains, locus YLR342W, strain FKS1 (second series), hits give low values 1.03 | S. cerevisiae deletion strains, locus YLR342W, strain FKS1, hits give low values 1.01 | S. cerevisiae deletion strains, locus YLR357W, strain rsc2, hits give low values 1.02 | S. cerevisiae deletion strains, locus YLR370C, strain arc18, hits give low values 1.02 | S. cerevisiae deletion strains, locus YLR371W, strain rom2, hits give low values 1.01 | S. cerevisiae deletion strains, locus YLR384C, strain iki3, hits give low values 1.01 | S. cerevisiae deletion strains, locus YLR418C, strain cdc73, hits give low values 0.995 | S. cerevisiae deletion strains, locus YML016C, strain PPZ1, hits give low values 1 | S. cerevisiae deletion strains, locus YML032C, strain rad52, hits give low values 1.01 | S. cerevisiae deletion strains, locus YML120C, strain ndi1, hits give low values 1.01 | S. cerevisiae deletion strains, locus YML124C, strain tub3, hits give low values 1 | S. cerevisiae deletion strains, locus YMR058W, strain fet3, hits give low values 1.02 | S. cerevisiae deletion strains, locus YMR078C, strain ctf18, hits give low values 1.01 | S. cerevisiae deletion strains, locus YMR125W, strain sto1, hits give low values 1.01 | S. cerevisiae deletion strains, locus YMR129W, hits give low values 1.01 | S. cerevisiae deletion strains, locus YMR205C, strain PFK2, hits give low values 1.01 | S. cerevisiae deletion strains, locus YMR223W, strain ubp8, hits give low values 0.983 | S. cerevisiae deletion strains, locus YMR231W, strain pep5, hits give low values 1.02 | S. cerevisiae deletion strains, locus YMR263W, strain SAP30, hits give low values 1 and 0.998 | S. cerevisiae deletion strains, locus YMR307W, strain GAS1, hits give low values 1.03 and 0.977 | S. cerevisiae deletion strains, locus YNL067W, strain RPL9B, hits give low values 0.996 | S. cerevisiae deletion strains, locus YNL071W, strain lat1, hits give low values 1.01 | S. cerevisiae deletion strains, locus YNL128W, strain TEP1, hits give low values 1.02 | S. cerevisiae deletion strains, locus YNL175C, strain NOP13, hits give low values 1.01 | S. cerevisiae deletion strains, locus YNL183C, strain NPR1, hits give low values 0.939 | S. cerevisiae deletion strains, locus YNL197C, strain WHI3, hits give low values 1.01 | S. cerevisiae deletion strains, locus YNL209W, strain ssb2, hits give low values 1.02 | S. cerevisiae deletion strains, locus YNL224C, strain SQS1, hits give low values 1 | S. cerevisiae deletion strains, locus YNL233W, strain BNI4, hits give low values 1 | S. cerevisiae deletion strains, locus YNL248C, strain rpa49, hits give low values 1 | S. cerevisiae deletion strains, locus YNL250W, strain rad50, hits give low values 0.997 | S. cerevisiae deletion strains, locus YNL271C, strain bni1, hits give low values 0.993 | S. cerevisiae deletion strains, locus YNL298W, strain CLA4, hits give low values 1.01 | S. cerevisiae deletion strains, locus YNL307C, strain MCK1, hits give low values 1.01 | S. cerevisiae deletion strains, locus YNL322C, strain KRE1 (second series), hits give low values 1.01 | S. cerevisiae deletion strains, locus YNR049C, strain mso1, hits give low values 1.02 | S. cerevisiae deletion strains, locus YNR052C, strain pop2, hits give low values 1.01 | S. cerevisiae deletion strains, locus YOL006C, strain TOP1, hits give low values 0.993 | S. cerevisiae deletion strains, locus YOL012C, strain htz1 2.13 | S. cerevisiae deletion strains, locus YOL147C, strain pex11, hits give low values 1 | S. cerevisiae deletion strains, locus YOR001W, strain rrp6, hits give low values 0.988 | S. cerevisiae deletion strains, locus YOR061W, strain CKA2, hits give low values 1 | S. cerevisiae deletion strains, locus YOR069W, strain VPS5, hits give low values 1.01 | S. cerevisiae deletion strains, locus YOR070C, strain gyp1, hits give low values 1.01 | S. cerevisiae deletion strains, locus YOR080W, strain dia2, hits give low values 1.01 | S. cerevisiae deletion strains, locus YOR083W, strain WHI5 (second series), hits give low values 1.03 | S. cerevisiae deletion strains, locus YOR083W, strain WHI5, hits give low values 1.01 | S. cerevisiae deletion strains, locus YOR106W, strain vam3, hits give low values 1 | S. cerevisiae deletion strains, locus YOR136W, strain idh2, hits give low values 0.99 | S. cerevisiae deletion strains, locus YOR144C, strain elg1, hits give low values 0.995 | S. cerevisiae deletion strains, locus YOR184W, strain ser1, hits give low values 1.01 | S. cerevisiae deletion strains, locus YOR231W, strain MKK1, hits give low values 0.981 | S. cerevisiae deletion strains, locus YOR265W, strain rbl2, hits give low values 1 | S. cerevisiae deletion strains, locus YOR270C, strain vph1, hits give low values 0.997 | S. cerevisiae deletion strains, locus YOR290C, strain snf2, hits give low values 1.04 | S. cerevisiae deletion strains, locus YOR316C, strain cot1, hits give low values 1 | S. cerevisiae deletion strains, locus YPL051W, strain arl3, hits give low values 1.01 | S. cerevisiae deletion strains, locus YPL055C, strain LGE1, hits give low values 0.985 | S. cerevisiae deletion strains, locus YPL078C, strain atp4, hits give low values 1.01 | S. cerevisiae deletion strains, locus YPL106C, strain sse1, hits give low values 1 | S. cerevisiae deletion strains, locus YPL240C, strain hsp82, hits give low values 0.989 | S. cerevisiae deletion strains, locus YPL256C, strain CLN2, hits give low values 0.928 | S. cerevisiae deletion strains, locus YPR119W, strain clb2, hits give low values 1 | S. cerevisiae deletion strains, locus YPR141C, strain kar3, hits give low values 0.994 | S. cerevisiae deletion strains, locus YPR163C, strain tif3, hits give low values 1.01 | S. cerevisiae deletion strains, locus YPR167C, strain met16, hits give low values 0.999 | S. cerevisiae deletion strains, strain wtn01, hits give low values 1 | S. cerevisiae strains, strain wild type, hits give low values 1.01
